Experimental data published in PubChem BioAssay.
The source made the active and inactive calls.

Experiments:
[1] = small molecules captured by biotinylated probe aFSTL3 – biochemical, small-molecule microarray, fluorescence 635/667, stem cell growth factor project, primary screen (AID 1064); conditions: higher = more signal;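 further: measures binding of the biotinylated anti-FSTL3 antibody to printed compounds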
[2] = binders from COS7 lysate, DM2A8 probe, primary screen, torsin A project, cell lysate, small-molecule microarray, fluorescence 635/667 (AID 1065); conditions: higher = more signal, COS7 lysate expressing mutant human TOR1A
[3] = small molecules captured by biotinylated probe aFGF2 – biochemical, small-molecule microarray, fluorescence 635/667, stem cell growth factor project, primary screen (AID 1067); conditions: higher = more signal;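 further: measures binding of biotinylated aFGF2 protein to printed compounds on slides; z-score merges feature fluorescence and signal-to-noise across triplicate slides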
[4] = small molecules captured by biotinylated probe aFGF10 – biochemical, small-molecule microarray, fluorescence 635/667, stem cell growth factor project, primary screen (AID 1071); conditions: higher = more signal;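 further: score merges 667 nm spot intensity and signal to noise from triplicate slides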
[5] = target: Neurogenic locus notch homolog protein 2 (Homo sapiens) (UniProt Q04721); assay: small molecules binding Notch2 protein – biochemical, small-molecule microarray, 635 nm fluorescence, stem cell growth factors, primary screen (AID 1073); conditions: higher = more signal
Neurogenic locus notch homolog protein 2 (Homo sapiens), sequence (Q04721 whole entry, looked up, canonical isoform): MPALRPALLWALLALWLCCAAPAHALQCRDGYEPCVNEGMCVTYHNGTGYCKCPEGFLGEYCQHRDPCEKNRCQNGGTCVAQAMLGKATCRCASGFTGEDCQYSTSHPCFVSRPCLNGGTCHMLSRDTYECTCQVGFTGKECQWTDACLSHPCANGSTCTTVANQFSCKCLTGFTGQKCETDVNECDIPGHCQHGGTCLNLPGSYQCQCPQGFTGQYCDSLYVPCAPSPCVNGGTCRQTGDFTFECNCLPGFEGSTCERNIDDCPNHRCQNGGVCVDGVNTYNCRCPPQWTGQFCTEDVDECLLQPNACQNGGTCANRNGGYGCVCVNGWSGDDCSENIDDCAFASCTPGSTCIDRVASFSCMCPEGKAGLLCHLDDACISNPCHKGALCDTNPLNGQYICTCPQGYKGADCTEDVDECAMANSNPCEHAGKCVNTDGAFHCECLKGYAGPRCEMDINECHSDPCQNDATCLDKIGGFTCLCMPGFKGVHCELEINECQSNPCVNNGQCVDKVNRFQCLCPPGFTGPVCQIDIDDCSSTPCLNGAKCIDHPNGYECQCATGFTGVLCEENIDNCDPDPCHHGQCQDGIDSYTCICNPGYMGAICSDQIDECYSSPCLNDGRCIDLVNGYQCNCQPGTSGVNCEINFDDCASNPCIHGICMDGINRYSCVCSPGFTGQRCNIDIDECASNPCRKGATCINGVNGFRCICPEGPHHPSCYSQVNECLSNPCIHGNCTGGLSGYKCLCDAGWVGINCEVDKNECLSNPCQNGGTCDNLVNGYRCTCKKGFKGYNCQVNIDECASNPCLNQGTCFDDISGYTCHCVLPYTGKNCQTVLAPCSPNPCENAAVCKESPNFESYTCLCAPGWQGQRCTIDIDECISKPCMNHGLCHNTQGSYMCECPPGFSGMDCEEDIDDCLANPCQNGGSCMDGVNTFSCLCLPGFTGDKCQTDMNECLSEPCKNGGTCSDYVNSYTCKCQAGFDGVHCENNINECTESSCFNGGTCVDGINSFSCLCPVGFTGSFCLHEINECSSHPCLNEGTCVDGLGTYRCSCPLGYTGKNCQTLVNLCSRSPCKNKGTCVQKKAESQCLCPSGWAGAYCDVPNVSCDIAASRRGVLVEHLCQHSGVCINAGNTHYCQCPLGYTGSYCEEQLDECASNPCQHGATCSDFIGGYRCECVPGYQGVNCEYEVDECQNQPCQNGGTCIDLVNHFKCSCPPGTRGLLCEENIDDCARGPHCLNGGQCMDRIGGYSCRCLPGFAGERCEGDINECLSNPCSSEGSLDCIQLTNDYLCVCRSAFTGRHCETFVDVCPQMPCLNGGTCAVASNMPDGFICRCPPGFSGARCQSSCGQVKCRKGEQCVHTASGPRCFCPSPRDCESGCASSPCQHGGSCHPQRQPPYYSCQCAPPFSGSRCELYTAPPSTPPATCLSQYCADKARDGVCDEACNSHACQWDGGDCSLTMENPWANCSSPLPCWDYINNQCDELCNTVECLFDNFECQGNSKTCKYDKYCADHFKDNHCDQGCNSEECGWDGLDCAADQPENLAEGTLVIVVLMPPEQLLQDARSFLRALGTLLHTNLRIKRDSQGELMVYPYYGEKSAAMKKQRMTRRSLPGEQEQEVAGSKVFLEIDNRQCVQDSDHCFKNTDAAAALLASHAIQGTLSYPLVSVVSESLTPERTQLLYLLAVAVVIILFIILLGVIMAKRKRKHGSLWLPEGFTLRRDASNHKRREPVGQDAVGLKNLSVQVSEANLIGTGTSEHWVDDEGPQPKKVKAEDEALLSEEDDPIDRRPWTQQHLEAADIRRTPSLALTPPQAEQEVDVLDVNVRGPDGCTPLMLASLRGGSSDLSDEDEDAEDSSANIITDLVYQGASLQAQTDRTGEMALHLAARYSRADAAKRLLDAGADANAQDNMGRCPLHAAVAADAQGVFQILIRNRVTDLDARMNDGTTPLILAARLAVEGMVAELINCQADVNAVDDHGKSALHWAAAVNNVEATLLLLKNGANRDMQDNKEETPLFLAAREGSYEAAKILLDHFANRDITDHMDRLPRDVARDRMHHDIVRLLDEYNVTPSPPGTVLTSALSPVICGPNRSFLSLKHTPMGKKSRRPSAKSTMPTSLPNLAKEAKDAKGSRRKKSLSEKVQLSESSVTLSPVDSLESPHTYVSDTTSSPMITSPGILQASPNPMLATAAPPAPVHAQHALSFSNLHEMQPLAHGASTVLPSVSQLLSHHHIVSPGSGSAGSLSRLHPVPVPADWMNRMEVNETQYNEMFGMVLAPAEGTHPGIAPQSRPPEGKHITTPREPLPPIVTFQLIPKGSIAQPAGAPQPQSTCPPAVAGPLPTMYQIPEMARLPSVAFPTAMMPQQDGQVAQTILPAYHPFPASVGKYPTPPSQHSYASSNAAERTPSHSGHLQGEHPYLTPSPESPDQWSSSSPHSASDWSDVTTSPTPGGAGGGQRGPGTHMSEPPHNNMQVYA

[6] = target: Pro-neuregulin-1, membrane-bound isoform (Homo sapiens) (UniProt Q02297); assay: small molecules binding neuregulin-1 protein – biochemical, small-molecule microarray, fluorescence 635/667, psychiatric disease protein project, primary screen (AID 1075); conditions: NRG1 binding, 635 nm fluorescence, higher = more signal;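 further: score combines 667 nm spot fluorescence with signal to noise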
Pro-neuregulin-1, membrane-bound isoform (Homo sapiens), sequence (Q02297 whole entry, looked up, the tested form may be a part, canonical isoform): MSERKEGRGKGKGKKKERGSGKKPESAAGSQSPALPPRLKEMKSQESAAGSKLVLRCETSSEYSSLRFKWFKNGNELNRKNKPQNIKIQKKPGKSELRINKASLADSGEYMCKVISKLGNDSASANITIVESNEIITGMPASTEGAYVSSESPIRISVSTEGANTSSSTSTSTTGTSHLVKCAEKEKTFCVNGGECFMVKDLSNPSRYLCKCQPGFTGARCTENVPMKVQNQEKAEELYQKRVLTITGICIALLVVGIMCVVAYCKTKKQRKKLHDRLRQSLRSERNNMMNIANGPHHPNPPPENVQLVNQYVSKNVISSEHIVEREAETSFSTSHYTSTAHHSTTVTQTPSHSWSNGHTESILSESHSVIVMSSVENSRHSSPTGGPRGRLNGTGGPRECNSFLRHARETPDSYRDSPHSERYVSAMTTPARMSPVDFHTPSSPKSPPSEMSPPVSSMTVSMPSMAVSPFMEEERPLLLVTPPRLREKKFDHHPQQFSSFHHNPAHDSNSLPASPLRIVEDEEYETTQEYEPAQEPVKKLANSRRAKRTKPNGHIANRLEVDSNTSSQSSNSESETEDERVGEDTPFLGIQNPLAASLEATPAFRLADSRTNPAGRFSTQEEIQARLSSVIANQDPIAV

[7] = tested on: Neuregulin-1 EGF-like domain; assay: small molecules binding NRG1 EGF domain – biochemical, small-molecule microarray, 635 nm fluorescence, primary screen (AID 1081); conditions: higher = more signal;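 further: binding of the protein to compounds printed on small-molecule microarray slides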
[8] = FRG1 expression reporter modulators in myotubes – cell-based, C2C12 myotubes, firefly/Renilla luciferase, luminescence, FRG1 inhibition for FSHD, primary screen (AID 1084); conditions: FRG1 promoter luciferase, higher = more signal, called active from +8 up or from −8 down
[9] = small molecules captured by biotinylated probe aFST – biochemical, small-molecule microarray, fluorescence 635/667, stem cell growth factor project, primary screen (AID 1086); conditions: higher = more signal;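 further: score merges 667 nm fluorescence with signal-to-noise of each printed compound spot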
[10] = binders of probe aHhip on microarray, primary screen, stem cell growth factor project, biochemical, small-molecule microarray, fluorescence 635/667 (AID 1087); conditions: higher = more signal;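 further: score merges spot fluorescence at 667nm with spot signal to noise ratio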

Row | SMILES | composite z-score [1] | composite z-score [2] | composite z-score [3] | composite z-score [4] | composite z-score [5] | composite z-score [6] | composite z-score [7] | z-score [8] | composite z-score [9] | composite z-score [10]
1 | O=C1O[C@H](c2ccccc2)[C@H](c2ccccc2)N2[C@H]1[C@@H](C(=O)O)[C@]1(C(=O)Nc3ccc(C#CCCO)cc31)[C@H]2c1ccccc1OCCO | -0.324 | 0.627 | -0.0962 | 0.21 | -0.0765 | 0.944 | 1.23 | 0.37 (inactive) | -0.0238 | -0.0994
2 | N#Cc1ccc(NN2C(C(O)c3ccc(Br)cc3)C=CC3C(=O)N(c4ccccc4)C(=O)C32)cc1 (stereo not given) | 1.36 | 0.288 | 0.254 | 0.73 | 1.58 | 1.74 | 0.976 | -2.87 (inactive) | 0.907 | -0.182
3 | C=CC[C@@]1(C(=O)NCCCOC)N=C(c2ccc(OCCCO)cc2)O[C@@H]1c1ccccc1 | 0.513 | 1.09 | 0.0679 | -0.562 | -0.0215 | 1.84 | 1.15 | -1.24 (inactive) | 0.74 | 0.712
4 | CCOC(=O)C[C@H]1[C@H](OC(=O)Cc2ccc3c(c2)OCO3)[C@@H](NC(=O)c2ccc3ccccc3n2)c2cc(OCCCO)ccc2N1C(=O)c1ccccc1 | -0.0059 | 0.111 | 0.051 | 0.202 | 0.64 | 0.405 | -0.111 | 1.15 (inactive) | 0.23 | -0.069
5 | CCOC(=O)C1=C[C@@H](c2ccccc2)N(S(=O)(=O)c2ccc(C)cc2)[C@H]1c1ccc(OC)cc1 | 0.0896 | 0.733 | 0.479 | 0.848 | 1.61 | 1.02 | 1 | -2.76 (inactive) | 1.14 | 0.554
6 | [N-]=[N+]=NCc1ccccc1[C@@H]1OC(c2ccc(OCCCO)cc2)=N[C@]1(CCS(=O)(=O)c1ccccc1)C(=O)O | 0.561 | -0.0845 | 0.0116 | 0.396 | 0.797 | 1.92 | 0.733 | 5.28 (inactive) | 0.641 | -0.0994
7 | O=C1O[C@@H](c2ccccc2)[C@@H](c2ccccc2)N2[C@@H](c3ccc(O)cc3)[C@]3(C(=O)Nc4ccc(C#CCCO)cc43)[C@@H](C(=O)N3CCN(c4ncccn4)CC3)[C@H]12 | -1.14 | -0.307 | -0.265 | 0.204 | 0.973 | 0.564 | 1.35 | -1.55 (inactive) | -0.925 | -1.27
8 | CCCNC(=O)[C@@]1(Sc2ccc(C)cc2)CC(=O)N(C2Cc3ccccc3C2)[C@@H]1c1ccc(CO)cc1I | 0.427 | 0.31 | -0.103 | 0.0119 | -0.445 | 0.917 | 1.01 | -0.653 (inactive) | -0.227 | 0.0505
9 | COc1ccc(CCNC(=O)[C@@H]2c3ccccc3C(=O)N(C3CCCCC3)[C@H]2c2ccc(CO)cc2)cc1 | 0.0003 | 1.3 | 0.104 | 0.329 | 0.785 | 1.05 | 1.24 | -0.335 (inactive) | 0.246 | -0.0645
10 | C=C(COC)/C(=C/C[C@H](OC(=O)c1ccncc1)c1ccccc1OCCO)c1cc(C(=O)OC)ccc1OC | -0.457 | 0.562 | -0.167 | 0.67 | 0.302 | 1.16 | 0.869 | -0.872 (inactive) | 0.431 | -0.442
11 | CCOC(=O)C[C@H]1[C@H](OC(=O)c2ccccc2-c2ccccc2)[C@@H](NC(=O)c2ccc3ccccc3c2)c2cc(OCCCO)ccc2N1C(=O)c1ccccc1 | -0.421 | 0.483 | -0.0277 | 1.03 | 0.299 | 0.12 | 0.965 | -0.201 (inactive) | 0.0603 | 0.0373
12 | CCOC(=O)C[C@H]1[C@H](OC(=O)Cc2ccc3c(c2)OCO3)[C@@H](NC(=O)c2ccc3ccccc3n2)c2cc(OCCCO)ccc2N1C(=O)c1ccc2ccccc2n1 | -0.5 | 0.185 | -0.103 | 1.03 | 0.568 | 0.54 | 1.01 | -2.11 (inactive) | 0.37 | 0.171
13 | COC(=O)[C@@]1(Cc2ccc(OC)cc2)[C@H]2c3cc(C(=O)N4CCCC4)n(CCc4c[nH]c5ccc(O)cc45)c3C[C@H]2CN1C(=O)c1ccccc1 | 0.77 | 0.0885 | 0.155 | 0.897 | 1.7 | 1.44 | 1.37 | 0.829 (inactive) | 1.46 | -0.374
14 | CC(C)[Si]1(C(C)C)OCc2cc(-c3ccc(-c4ccc(Cl)c(Cl)c4)o3)nc(-c3ccccc3)c21 | 0.695 | -0.464 | -0.147 | -0.818 | -1.65 | 0.314 | -0.914 | -0.358 (inactive) | -0.774 | -0.134
15 | COCCOC(=O)N1C(=O)[C@@]2(c3cc(C#CCCO)ccc31)[C@H](C(=O)Nc1nc3ccccc3s1)[C@H]1C(=O)O[C@H](c3ccccc3)[C@H](c3ccccc3)N1[C@@H]2c1ccc(O)cc1 | -0.223 | 0.9 | -0.0403 | 0.83 | 1.53 | 1.07 | 0.72 | -0.948 (inactive) | 0.346 | 0.0505
16 | CC(C)(C)OC(=O)COc1cccc(C(=O)CCN2CCOCC2)c1 | 1.39 | 0.262 | -0.0741 | -0.459 | -0.742 | 0.359 | 0.187 | 1.57 (inactive) | 0.482 | -0.243
17 | Cc1ccccc1C(O)C1C=CC2C(=O)NC(=O)C2N1Nc1ccccn1 (stereo not given) | 0.888 | 0.127 | -0.129 | 0.0133 | 0.135 | 0.401 | -0.0441 | 1.08 (inactive) | -0.0817 | -0.134
